Tg IFNy HTS: blocks Toxoplasma gondii growth in the presence of IFN-gamma; Toxoplasma gondii growth in IFN-gamma-treated host cells; stronger effect = lower value; activity change, negative = inhibition, % (concentration not given with the values); 3.8% of 69,000 active; in the data active = activity change below about -70%, passing the limit was not always enough;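 also: host cells are HeLa cells infected with Toxoplasma gondii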
* marks the source's active call; other numbers are inactive results; i = inactive; ! = not confirmed by another sample. Many of the other results were omitted from the sample, so hits are more common in it than they were.

SMILES	Tg IFNy HTS
O=C(Cn1ncc2c(N3CCN(c4ccccn4)CC3)ncnc21)Nc1ccc(F)c(Cl)c1	183.9
COc1ccc(C(=O)N2CCc3[nH]cnc3C23CCCCC3)cc1	-6.2
CCN(CC)c1ccc(C2=NNC(=O)CC2C)cc1[N+](=O)[O-] (centres undefined)	-98.3*
CCc1nnc(CN(C(=O)c2cc(C(C)C)nn2C)C(C)C)o1	4.5
CCCCS(=O)(=O)N1CCC2(CC2C(=O)N(C)Cc2ccccn2)C1 (centres undefined)	113.9
CCOC(=O)c1nc(Nc2cccc(OC)c2)c2ccccc2n1	-4.5
CCOc1ccccc1NS(=O)(=O)c1cccs1	2.9
COc1ccc(NC(=O)Cn2c(=O)ccc3cc(S(=O)(=O)N4CCCC4)ccc32)cc1OC	26.7
O=C(c1ccccc1)N1CCC2(CC1)Nc1ccc(Cl)cc1-n1cccc12	6.4
COc1ccc(Cl)cc1NC(=O)Nc1ccccc1	-82.7*
CCn1c(C2CCCNC2)nn(Cc2cc(OC)ccn2)c1=O (centres undefined)	-4.2
Cc1ccc(OCC(=O)Nc2ccc(-c3nc(-c4cc(C)ccc4C)co3)cc2)cc1	7.9
CCCn1ccnc1CN1CCCC(c2nn(C)c(=O)n2CC)C1 (centres undefined)	3.6
CN(C)C(=O)CN1C[C@]23CN(Cc4cnn(C)c4)C[C@@H](C[C@@H]2S1(=O)=O)O3	-107.5*
COc1ccc2c(C)c(C(=O)NCCn3c(C)cc(C)nc3=O)oc2c1	0.4
O=C(C1CC2(CCNCC2)CN1)N(CCc1ccccc1)Cc1ccccc1 (centres undefined)	-40.0
CN(C)C(=O)c1cc2c(nc1NCC1CC1)CCN(Cc1ccccn1)CC2	-48.1
N#Cc1c(NC(=O)C2CC(=O)OC23CCCCC3)sc2c1CCCCC2 (centres undefined)	-91.5*
CN(C)C1CC2(CCN(C(=O)c3cccn3C)CC2)C1	-43.3
COc1ccc(F)c([C@@H]2NC(=O)CC[C@H]2NCc2cn[nH]c2-c2ccccc2)c1	-0.7
COc1ccc(C[C@H](N)C(=O)N[C@@H]2[C@@H](CO)OC(n3cnc4c(N(C)C)ncnc43)[C@@H]2O)cc1 (some centres undefined)	-79.5*!
Cc1nccn1CCNC(=O)C1CCN(Cc2ccccc2Cl)CC1	17.1
O=C(c1cc2cccnc2n(Cc2ccc(F)cc2)c1=O)N1CCN(c2ccccc2Cl)CC1	-84.4*
COc1cccc(OC)c1-c1nccn1CCNc1ccccc1	-47.8
COc1cccc(NC(=O)N2CCc3nc(-c4ccc(C)cc4)sc3C2)c1	-121.2*
SMILES	Tg IFNy HTS
Cc1nc(CC(=O)N2CCC(c3ccccc3C(=O)O)C2)cs1 (centres undefined)	31.2
Cc1csc(NC(=O)c2ccc(S(=O)(=O)NCc3cccnc3)cc2)n1	-36.7
COCCNc1c(C(=O)OC)c(=O)[nH]c2ccc(F)cc12	34.7
COc1ccc(NC(=O)N2CCN3CCNC(=O)C3C2)cc1OC (centres undefined)	0.9
CN1CCN(S(=O)(=O)c2ccc(C(=O)NC3CCCCC3)cc2)CC1	-5.7
O=C(NC(=O)c1ccccc1F)OCc1ccc(Cl)cc1Cl	-36.9
COCCN1CCO[C@H]2CCN(C(=O)c3cc(C)[nH]n3)C[C@H]21	-54.6
O=C(NCCc1csc(-c2ccc(F)cc2)n1)c1cccc(Br)c1	-87.0*
COc1cncc(C(=O)Nc2ccccc2)c1	153.3
Cc1nc(-c2ccc(Cl)cc2)sc1CCNC(=O)c1ccccc1C(F)(F)F	-24.2
COCCCNC(=O)Cn1c(=O)c(S(=O)(=O)c2ccccc2)cc2ccccc21	13.5
CCc1ccc(NC(=O)CN2C(=O)CCc3cc(S(=O)(=O)N4CCC(C)CC4)ccc32)cc1	-77.2*
Cc1c(-c2ccccc2)sc(N)c1C#N	-11.6
Fc1ccc(Nc2nc(SCc3ccc(Cl)cc3)nc3ccccc23)cc1F	-21.2
COc1ccccc1NC(=O)CN1C(=O)CCc2cc(S(=O)(=O)N3CCOCC3)ccc21	45.2
COc1ccc(C(O)c2nccc3cc(OC)c(OC)cc23)cc1OC (centres undefined)	-0.2
Cc1nc(-c2cc(C(=O)CCN3CCOCC3)c3ccccn23)cn1C	-33.7
COc1ccc(C(=O)NC(C)Cc2cc(C)[nH]n2)o1 (centres undefined)	5.1
COc1cc(C(=O)Oc2cc(C)cc(C)c2)cc(OC)c1OC	-1.7
COc1ccc(S(=O)(=O)Nc2nnc(CC(C)C)s2)cc1	7.0
Cc1cccc(-c2nnc(-c3nc(NC4CCS(=O)(=O)C4)c4ccccc4n3)o2)c1 (centres undefined)	-96.3*
CCN1C(=O)CCc2cc(NS(=O)(=O)c3ccc(C(F)(F)F)cc3)ccc21	-102.9*
O=C(CCSc1ccc2c(c1)OCCO2)N1CCCn2cncc2C1	5.6
Cc1cccc(C(=O)N2CCc3c([nH]c4ccccc34)C2c2ccc(F)cc2)c1 (centres undefined)	-43.6
O=C(Cc1ccc(OC(F)(F)F)cc1)N1CCc2[nH]cnc2C12CCCC2	-79.7*
SMILES	Tg IFNy HTS
COc1ccc(-c2nc3c(s2)CN(S(=O)(=O)c2ccc(C)c(C)c2)CC3)cc1OC	-98.4*
CN(C)C(=O)N1C[C@@H]2[C@@H](C1)C(=O)N(C)C21CCN(S(C)(=O)=O)CC1	-27.5
COCCN1C(=O)CCc2cc(NC(=O)c3cncc(Br)c3)ccc21	1.2
CN(Cc1ccco1)c1ccc(-c2nccn2C)nn1	213.0
COc1cc2c(cc1OC)CN(CC(=O)N1CCC3(CC1)NC(=O)N(C)C3=O)CC2	2.8
Cc1ccc(C(C)NC(=O)CNCCN(C)S(C)(=O)=O)cc1 (centres undefined)	7.3
O=C(NC1CCC1)[C@H]1C[C@H]2CN(Cc3ccc(Cl)cc3)C[C@H]1O2	-93.3*
CCC1c2cccn2CCN1C(=O)c1cccc(NCc2cccnc2)c1C (centres undefined)	2.1
c1coc(CN2C[C@@H](OCCCn3cccn3)[C@@H]3OCCC[C@@H]32)c1	-30.4
Cc1ccc(Nc2nc(C(=O)NCCCc3ccccc3)nc3ccccc23)cc1	-21.1
COc1ccc(CCC(=O)Nc2ccn(Cc3ccccc3)n2)cc1	11.2
COc1ccc(-c2nc(NCCN3CCC(C)CC3)c3ccccc3n2)cc1	-57.1
CCOc1ccc(NC(=O)CC(=O)N2CCOC3(CNCCOC3)C2)cc1 (centres undefined)	-14.6
CNC(=O)c1cc(=O)n(CC(=O)Nc2cccc(Cl)c2)c2ccccc12	-1.9
Cc1cc(C(=O)Oc2ccc(Cl)cc2)no1	0.0
C=CC(=O)N1CCC2(CCC(=O)N2CCN2CCCC2)CC1	-5.9
CN(C)CC1(O)CCCN(C(=O)c2cnc3ccccn3c2=O)CC1 (centres undefined)	1.8
COc1ccc(CN2CCC3(CC2)CC(c2cccnc2)CO3)cc1 (centres undefined)	-12.7
Cc1[nH]ncc1CNC(=O)c1ccc(-c2nc(CN3CCN(c4ccccc4)CC3)c(C)o2)cc1	26.7
NC(=O)c1cnc2n1CCN(C(=O)CC(c1ccccc1)c1ccco1)C2 (centres undefined)	0.4
Cc1ccc(-c2nnc(-c3nc(Nc4ccc(F)cc4)c4ccccc4n3)o2)cc1	148.9
Cc1cc(NC(=O)CSc2nnc3n(Cc4ccccc4)c4ccccc4n23)no1	-1.6
Cc1ccc(Nc2ccc(C(=O)N3CCCCC3)cn2)cc1	311.8
COC(=O)c1c(NCCc2ccccc2)c2cc(F)ccc2[nH]c1=O	6.5
O=C(O)c1ccccc1C1CCN(C(=O)c2cccc3cccnc23)C1 (centres undefined)	0.5
CO[C@H]1COC[C@@H]1n1cnc(-c2ccccc2)c1-c1ccc2occc2c1	-77.8*
COc1ccc2c3c(n(C)c2c1)[C@@H](CO)N(C(C)=O)CC31CCN(C(=O)c2cnccn2)CC1	368.2
C=CC(=O)Nc1cccc(Oc2nc(Nc3ccc(N4CCN(C)CC4)cc3)ncc2Cl)c1	-57.1
Cc1ccccc1NC(=O)Cn1c(=O)cc(C(=O)N2CCCC2)c2ccccc21	16.3
Cc1cc2nc(SCc3nc4ccccc4c(=O)[nH]3)[nH]c2cc1C	162.1
